Results published in PubChem BioAssay (EPA / NIEHS).
Several values for one entry are separate records, joined by “and”; a condition that tells them apart may be missing. Equal entries are not always repeated. Activity calls are given as the source filed them. The calls were made as follows: active = hit-call score of the fitted dose curve at least 0.9, where 1 is the maximum; inactive = score below 0.9.

How the values were obtained:
Conditions in all cases: mRNA level, 48 h; actives raise or lower the signal
[1] = read-out: Hypoxia-inducible factor 1-alpha (Homo sapiens) (UniProt Q16665); test: LTEA_HepaRG_HIF1A: Life Technologies and Expression Analysis (LTEA) Assay for Hypoxia-inducible factor 1 (HIF1A) Trancription factor using HepaRG (AID 2283503)
Method in brief: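 Differentiated HepaRG cells in serum-free induction medium exposed 48 h, in duplicate, to 8-point half-log series from 100 uM in 0.5% DMSO. HIF1A mRNA measured by TaqMan qRT-PCR, normalized to ACTB/GAPDH/POLR2A, fitted bidirectionally versus DMSO.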

[2] = read-out: 3-Hydroxy-3-Methylglutaryl-CoA Synthase 2 (HMGCS2), HMGCS2 (gene 3158); test: LTEA_HepaRG_HMGCS2: Life Technologies and Expression Analysis (LTEA) Assay for 3-Hydroxy-3-Methylglutaryl-CoA Synthase 2 (HMGCS2) using HepaRG (AID 2283504)
Method in brief: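 HepaRG, plated 48 h then switched to serum-free induction media; cmpd 8-pt, max 100 uM, 1/2-log, 0.5% DMSO, n=2, 48 h. HMGCS2 mRNA by Fluidigm TaqMan qRT-PCR, ACTB/GAPDH/POLR2A norm; bidirectional fit vs DMSO.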

HGF (gene 3082) = test: LTEA_HepaRG_HGF: Life Technologies and Expression Analysis (LTEA) Assay for Hepatocyte Growth Facto (HGF) using HepaRG (AID 2283505)
Method in brief: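 Read-out is HGF transcript level by qRT-PCR, normalized to three housekeeping genes, fitted bidirectionally against 0.5% DMSO vehicle. Human HepaRG cells received test chemicals for 48 h at up to 100 uM.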

[3] = read-out: Insulin Like Growth Factor 1 (IGF1), IGF1 (gene 3479); test: LTEA_HepaRG_IGF1: Life Technologies and Expression Analysis (LTEA) Assay for Insulin Like Growth Factor 1 (IGF1) using HepaRG (AID 2283506)
Method in brief: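 HepaRG, plated 48 h, then switched to serum-free induction media; test chemical 8-pt half-log from 100 uM (0.5% DMSO), duplicate, 48 h. Lysis in RLT, TaqMan qRT-PCR, norm. ACTB/GAPDH/POLR2A. Bidirectional fit vs DMSO.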

[4] = read-out: Intercellular Adhesion Molecule 1 (ICAM1), ICAM1 (gene 3383); test: LTEA_HepaRG_ICAM1: Life Technologies and Expression Analysis (LTEA) Assay for Intercellular Adhesion Molecule 1 (ICAM1) using HepaRG (AID 2283507)
Method in brief: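 Readout is qRT-PCR mRNA level, normalized to three housekeeping genes and fitted bidirectionally against 0.5% DMSO vehicle. Human HepaRG cultures received compound for 48 h, top concentration 100 uM with half-log dilutions.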

[5] = read-out: Insulin-like growth factor-binding protein 1 (IGFBP1), IGFBP1 (gene 3484); test: LTEA_HepaRG_IGFBP1: Life Technologies and Expression Analysis (LTEA) Assay for Insulin-like growth factor-binding protein 1 (IGFBP1) using HepaRG (AID 2283508)
Method in brief: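 Thawed HepaRG cells are plated for 48 h, switched to serum-free induction medium, then dosed in duplicate for another 48 h (100 uM top, half-log steps). Lysates in RLT go to qRT-PCR, and gain or loss of signal is fitted relative to vehicle.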

[6] = read-out: Interleukin 6 (IL6), IL6 (gene 3569); test: LTEA_HepaRG_IL6: Life Technologies and Expression Analysis (LTEA) Assay for Interleukin 6 (IL6) using HepaRG (AID 2283509)
Method in brief: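 Differentiated human HepaRG cells, plated 48 h then switched to serum-free induction medium, were exposed in duplicate for 48 h to eight half-log concentrations up to 100 uM in 0.5% DMSO. IL6 mRNA measured by qRT-PCR, normalized to ACTB/GAPDH/POLR2A.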

[7] = read-out: Interleukin 6 Receptor (IL6R), IL6R (gene 3570); test: LTEA_HepaRG_IL6R: Life Technologies and Expression Analysis (LTEA) Assay for Interleukin 6 Receptor (IL6R) using HepaRG (AID 2283510);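 as to AC50: TaqMan qRT-PCR signal normalized to ACTB GAPDH and POLR2A housekeeping genes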
Method in brief: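 Readout is IL6R transcript level by TaqMan qRT-PCR, normalized to three housekeeping genes and fitted bidirectionally against 0.5% DMSO controls. Human HepaRG cells received chemicals for 48 h in serum-free induction medium, highest concentration 100 uM.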

[8] = read-out: Potassium channel subfamily K member 1 (KCNK1), KCNK1 (gene 3775); test: LTEA_HepaRG_KCNK1: Life Technologies and Expression Analysis (LTEA) Assay for Potassium channel subfamily K member 1 (KCNK1) using HepaRG (AID 2283511)
Method in brief: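 Differentiated human HepaRG cells in serum-free induction medium were exposed in duplicate for 48 h to 8 half-log concentrations up to 100 uM in 0.5% DMSO. KCNK1 mRNA was measured by TaqMan qRT-PCR, normalized to ACTB, GAPDH and POLR2A, and fitted bidirectionally versus DMSO.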

[9] = read-out: Keratin 19 (KRT19), KRT19 (gene 3880); test: LTEA_HepaRG_KRT19: Life Technologies and Expression Analysis (LTEA) Assay for Keratin 19 (KRT19) using HepaRG (AID 2283512)
Method in brief: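 KRT19 transcript levels, measured by Fluidigm qRT-PCR against three housekeeping genes, are fitted for gain or loss of signal relative to DMSO. Human HepaRG cells receive test chemicals (top 100 uM, half-log steps, 0.5% DMSO) for 48 hours.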

[10] = read-out: JUN Transcription Factor, JUN (gene 3725); test: LTEA_HepaRG_JUN: Life Technologies and Expression Analysis (LTEA) Assay for JUN Transcription Factor using HepaRG (AID 2283513)
Method in brief: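 Cells plated 48 h, medium switched to serum-free induction medium, then dosed 48 h (100 uM top, half-log dilutions, 0.5% DMSO). RNA isolated; JUN measured by qRT-PCR against three housekeeping genes; gain or loss fitted relative to DMSO.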

[11] = read-out: Lipoprotein lipase (LPL), LPL (gene 4023); test: LTEA_HepaRG_LPL: Life Technologies and Expression Analysis (LTEA) Assay for Lipoprotein lipase (LPL) using HepaRG (AID 2283515)
Method in brief: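 Differentiated human HepaRG cells in serum-free induction medium were exposed in duplicate for 48 h to eight half-log concentrations (top 100 uM) in 0.5% DMSO. LPL mRNA was quantified by TaqMan qRT-PCR, normalized to ACTB, GAPDH and POLR2A.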

[12] = read-out: MicroRNA 122 (MIR122), gene 406906; test: LTEA_HepaRG_MIR122: Life Technologies and Expression Analysis (LTEA) Assay for MicroRNA 122 (MIR122) using HepaRG (AID 2283516); also: the transcript read is the microRNA miR-122
Method in brief: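 HepaRG plated 48 h, switched to serum-free induction medium, then treated in duplicate for 48 h (100 uM top, half-log steps, 0.5% DMSO vehicle). RNA isolated, qRT-PCR performed, concentration-response fitted both directions relative to DMSO.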

[13] = read-out: matrix metalloproteinase-10 (MMP10), MMP10 (gene 4319); test: LTEA_HepaRG_MMP10: Life Technologies and Expression Analysis (LTEA) Assay for matrix metalloproteinase-10 (MMP10) using HepaRG (AID 2283517)
Method in brief: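 HepaRG, collagen I, ~100,000 cells/well; serum-free induction medium; 48 h exposure, duplicate, 8-pt half-log to 100 uM, 0.5% DMSO. Readout: TaqMan qRT-PCR, normalized to ACTB/GAPDH/POLR2A; bidirectional fit vs DMSO.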

MYC, MYC (gene 4609) = test: LTEA_HepaRG_MYC: Life Technologies and Expression Analysis (LTEA) Assay for MYC using HepaRG (AID 2283518)
Method in brief: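 HepaRG, ~100,000 cells/well, collagen I; 48 h plating; serum-free induction medium; 48 h dosing, duplicate, 100 uM top, half-log, 0.5% DMSO; total RNA → qRT-PCR MYC; gain/loss fit vs DMSO.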

[14] = read-out: matrix metalloproteinase-3 (MMP3), MMP3 (gene 4314); test: LTEA_HepaRG_MMP3: Life Technologies and Expression Analysis (LTEA) Assay for matrix metalloproteinase-3 (MMP3) using HepaRG (AID 2283519)
Method in brief: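 Differentiated human HepaRG cells, plated 48 h on collagen I, were exposed in duplicate for 48 h in serum-free induction medium to eight half-log concentrations up to 100 uM in 0.5% DMSO. MMP3 mRNA was quantified by TaqMan qRT-PCR, normalised to ACTB, GAPDH and POLR2A.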

[15] = read-out: Paternally Expressed 10 (PEG10), PEG10 (gene 23089); test: LTEA_HepaRG_PEG10: Life Technologies and Expression Analysis (LTEA) Assay for Paternally Expressed 10 (PEG10) using HepaRG (AID 2283520)
Method in brief: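 HepaRG, 48 h post-plating → serum-free induction medium → 48 h chemical exposure (duplicate, 8-pt, max 100 uM, half-log, 0.5% DMSO) → lysis in RLT → TaqMan qRT-PCR for PEG10, ACTB/GAPDH/POLR2A normalisation.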

[16] = read-out: Nuclear factor NF-kappa-B p105 subunit (Homo sapiens) (UniProt P19838); test: LTEA_HepaRG_NFKB1: Life Technologies and Expression Analysis (LTEA) Assay for Nuclear Factor Kappa B Subunit 1 (NFKB1) using HepaRG (AID 2283521)
Method in brief: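 NFKB1 transcript was measured by TaqMan qRT-PCR on Fluidigm arrays, normalised to three housekeeping genes and fitted in both directions against 0.5% DMSO. HepaRG cells were dosed in duplicate for 48 h in serum-free induction medium, eight half-log steps from 100 uM.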

[17] = read-out: Protein phosphatase 2A (PPP2R4), PTPA (gene 5524); test: LTEA_HepaRG_PPP2R4: Life Technologies and Expression Analysis (LTEA) Assay for Protein phosphatase 2A (PPP2R4) using HepaRG (AID 2283522)
Method in brief: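 Readout is PPP2R4 transcript level by microfluidic qRT-PCR after 48 h chemical treatment of human HepaRG liver cells. Concentrations spanned 100 uM downward in half-log steps; gain or loss of signal was fitted relative to DMSO.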

Measured: AC50

Chain of Nuclear factor NF-kappa-B p105 subunit (Homo sapiens) (P19838 whole entry, looked up): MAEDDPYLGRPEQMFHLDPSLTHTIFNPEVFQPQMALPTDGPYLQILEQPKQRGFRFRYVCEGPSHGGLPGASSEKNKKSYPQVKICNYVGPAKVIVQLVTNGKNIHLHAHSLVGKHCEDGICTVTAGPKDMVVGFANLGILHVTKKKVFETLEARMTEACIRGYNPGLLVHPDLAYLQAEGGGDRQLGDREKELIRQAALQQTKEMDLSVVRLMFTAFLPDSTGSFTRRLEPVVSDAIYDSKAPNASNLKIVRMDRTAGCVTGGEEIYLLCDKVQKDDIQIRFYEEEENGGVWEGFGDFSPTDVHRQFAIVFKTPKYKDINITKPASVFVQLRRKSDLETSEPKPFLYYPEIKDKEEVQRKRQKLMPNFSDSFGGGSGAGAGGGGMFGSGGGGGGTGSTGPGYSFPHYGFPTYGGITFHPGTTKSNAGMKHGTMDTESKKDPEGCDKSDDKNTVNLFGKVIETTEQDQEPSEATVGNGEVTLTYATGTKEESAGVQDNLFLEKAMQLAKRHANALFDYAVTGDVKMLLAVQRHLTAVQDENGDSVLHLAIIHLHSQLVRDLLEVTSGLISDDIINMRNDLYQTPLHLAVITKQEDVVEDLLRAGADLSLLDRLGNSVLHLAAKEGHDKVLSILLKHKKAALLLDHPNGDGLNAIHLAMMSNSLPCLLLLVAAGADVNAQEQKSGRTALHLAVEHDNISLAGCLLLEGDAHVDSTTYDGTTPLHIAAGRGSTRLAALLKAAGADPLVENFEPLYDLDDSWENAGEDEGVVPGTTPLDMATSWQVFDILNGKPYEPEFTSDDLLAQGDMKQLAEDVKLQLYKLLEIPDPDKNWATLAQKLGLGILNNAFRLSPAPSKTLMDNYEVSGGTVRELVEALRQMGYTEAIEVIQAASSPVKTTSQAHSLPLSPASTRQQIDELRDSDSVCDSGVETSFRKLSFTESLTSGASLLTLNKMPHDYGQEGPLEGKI
Chain of Hypoxia-inducible factor 1-alpha (Homo sapiens) (Q16665 whole entry, looked up): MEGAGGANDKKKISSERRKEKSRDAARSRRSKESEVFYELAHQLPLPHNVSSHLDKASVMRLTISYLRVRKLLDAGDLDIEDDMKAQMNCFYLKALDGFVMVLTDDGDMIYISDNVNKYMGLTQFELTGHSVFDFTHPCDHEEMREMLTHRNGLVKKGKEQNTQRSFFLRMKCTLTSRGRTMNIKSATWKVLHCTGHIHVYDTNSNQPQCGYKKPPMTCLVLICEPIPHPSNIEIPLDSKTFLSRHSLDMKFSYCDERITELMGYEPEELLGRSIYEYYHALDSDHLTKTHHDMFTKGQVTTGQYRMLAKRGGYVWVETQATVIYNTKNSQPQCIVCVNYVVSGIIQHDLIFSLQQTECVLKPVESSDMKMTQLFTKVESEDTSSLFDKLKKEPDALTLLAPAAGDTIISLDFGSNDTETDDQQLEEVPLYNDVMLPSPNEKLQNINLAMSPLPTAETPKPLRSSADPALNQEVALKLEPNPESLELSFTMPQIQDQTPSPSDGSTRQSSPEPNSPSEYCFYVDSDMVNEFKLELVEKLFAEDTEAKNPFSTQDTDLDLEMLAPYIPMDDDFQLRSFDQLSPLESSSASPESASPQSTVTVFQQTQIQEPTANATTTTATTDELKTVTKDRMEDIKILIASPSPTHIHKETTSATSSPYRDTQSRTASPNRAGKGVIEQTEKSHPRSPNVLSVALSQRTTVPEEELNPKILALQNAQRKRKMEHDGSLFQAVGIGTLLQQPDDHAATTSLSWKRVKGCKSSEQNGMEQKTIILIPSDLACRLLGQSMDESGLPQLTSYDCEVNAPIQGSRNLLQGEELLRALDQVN

CCOC1Oc2ccc(OS(C)(=O)=O)cc2C1(C)C (stereo not drawn)
inactive: [1] | HGF (gene 3082) | [4] | [8] | [10] | [13] | [14] | [17]
active: [2] 79.4 µM | [3] 62.3 µM | [5] 79.4 µM | [6] 89.4 µM | [7] 60.7 µM | [9] 66 µM | [11] 76.4 µM | [12] 78.7 µM | MYC, MYC (gene 4609) 77.7 µM | [15] 28.4 µM | [16] 9.92 µM

Clc1ccccc1-c1nnc(-c2ccccc2Cl)nn1
active: [9] 21.5 µM | [15] 30.7 µM
inactive: [1] | [2] | HGF (gene 3082) | [3] | [4] | [5] | [6] | [7] | [8] | [10] | [11] | [12] | [13] | MYC, MYC (gene 4609) | [14] | [17]

CCC(C)Nc1c([N+](=O)[O-])cc(C(C)(C)C)cc1[N+](=O)[O-] (stereo not drawn)
active: [2] 50 µM | [3] 48 µM | [15] 29.9 µM
inactive: [1] | HGF (gene 3082) | [4] | [5] | [6] | [7] | [8] | [9] | [10] | [11] | [12] | [13] | MYC, MYC (gene 4609) | [14] | [17]

O=C(O)COc1ccc(Cl)cc1Cl
inactive: [1] | [2] | HGF (gene 3082) | [3] | [4] | [6] | [7] | [8] | [9] | [10] | [12] | [13] | MYC, MYC (gene 4609) | [14] | [17]
active: [15] 10.1 µM

OCCOc1ccccc1
inactive: [1] | [2] | HGF (gene 3082) | [3] | [4] | [5] | [6] | [7] | [8] | [9] | [10] | [11] | [12] | [13] | MYC, MYC (gene 4609) | [14] | [15] | [17]

O=C(O)C(F)(F)C(F)(F)C(F)(F)C(F)(F)C(F)(F)C(F)(F)C(F)(F)F
inactive: [1] | HGF (gene 3082) | [3] | [4] | [5] | [6] | [7] | [8] | [9] | [10] | [11] | [12] | [13] | MYC, MYC (gene 4609) | [14] | [15] | [16] | [17]
active: [2] 15.2 µM and 7.54 µM
